Laboratory results published in PubChem BioAssay.
Values joined by “and” are separate entries in the source; they are usually repeats but may differ in a detail not shown here. Equal entries are not always repeated. For part of these data: Potency and affinity values are given separately. Active and inactive are the calls of the source.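 The calls were made as follows, unless noted: active = compounds whose cell count with miR-34 switched on is under 0.7 times the count with it off; inactive = the rest.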

Key:
[1] = differential killing of epithelial or mesenchymal cells, primary screen, imaging, PC-3E GFP, TEM4-18 mCherry, co-culture (AID 1345086;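 active = compounds killing one labelled cell type while sparing the other, by normalised counts and ratio limits, not self-fluorescent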;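 as to all read-outs here: cells exposed to compound for 72 h before imaging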;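 as to red/green cell ratio (normalised): normalised mesenchymal count divided by normalised epithelial count so high means epithelial killing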); details: imaging cell counts, at 1 µM; for red/green cell ratio (normalised): actives lie on both sides, counts scaled to control wells, 1 = unselective
[2] = sensitizers of A549 cells to miR-34 induction, primary screen, imaging, A549 dox-inducible miR-34, nuclei and caspase counts (AID 1347080); details: A549 miR-34 inducible, Hoechst nuclei count, 48 h
[3] = survival rescue of mitochondrial mutant cells in low glucose, primary screen, MELAS cybrids, Rieske KO mouse fibroblasts, CellTiter-Glo (AID 1508586;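 active = mean z-score across replicates of 1.96 or higher in either the MELAS or the Rieske mutant cell line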;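 also: z relative to plate mean and SD of compound and empty wells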)
[4] = biological target: NAD(+) hydrolase SARM1 (Homo sapiens) (UniProt Q6SZW1); experiment: SARM1 TIR NADase inhibitors, cell lysate, NAD-Glo luminescence (AID 1508614;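 active = compound whose remaining NAD level is above about 45 nM, limit read from the data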;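 also: higher remaining NAD means stronger inhibition of SARM1 NADase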); details: SAM-TIR HEK293T lysate NADase, at 1 µM, stronger effect = higher value
Chain of NAD(+) hydrolase SARM1 (Homo sapiens) (Q6SZW1 whole entry, looked up): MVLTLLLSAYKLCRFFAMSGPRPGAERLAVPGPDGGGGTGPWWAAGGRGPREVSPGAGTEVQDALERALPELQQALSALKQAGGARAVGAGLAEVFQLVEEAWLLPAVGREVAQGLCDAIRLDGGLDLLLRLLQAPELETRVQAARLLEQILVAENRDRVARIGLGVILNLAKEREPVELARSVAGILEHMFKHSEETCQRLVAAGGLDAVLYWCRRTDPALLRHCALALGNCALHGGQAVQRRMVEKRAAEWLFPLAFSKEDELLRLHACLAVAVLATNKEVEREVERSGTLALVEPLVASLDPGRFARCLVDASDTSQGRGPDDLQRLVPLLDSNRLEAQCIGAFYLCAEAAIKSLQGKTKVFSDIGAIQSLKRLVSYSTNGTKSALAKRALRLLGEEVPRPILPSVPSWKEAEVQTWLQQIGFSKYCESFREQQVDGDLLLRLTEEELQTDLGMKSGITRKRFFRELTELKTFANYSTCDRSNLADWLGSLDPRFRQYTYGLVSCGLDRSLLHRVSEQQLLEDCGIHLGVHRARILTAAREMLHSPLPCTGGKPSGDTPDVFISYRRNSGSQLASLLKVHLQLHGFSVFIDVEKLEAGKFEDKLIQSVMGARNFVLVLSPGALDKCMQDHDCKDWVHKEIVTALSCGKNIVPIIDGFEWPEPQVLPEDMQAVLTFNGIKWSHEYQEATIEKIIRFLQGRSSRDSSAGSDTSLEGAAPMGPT

[5] = circadian clock period modulators, cell-based, LOPAC library, luminescence reporter (AID 2774; call rule not given here;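 also: values are relative to mean of DMSO wells on each plate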); details: circadian reporter cells, at 7 µM, actives lie on both sides
[6] = test system: Hepatitis C virus NS3 helicase; experiment: HCV NS3 helicase inhibitors, primary screen, biochemical, fluorescence polarization, LOPAC1280 library (AID 687035; in the data active = inhibition above about 37%); details: Purified HCV NS3 helicase, Cy5-dT15 ssDNA binding fluorescence polarization; stronger effect = higher value; concentration not given here
[7] = Cy5 fluorescence quenching or enhancement artefacts, artefact control for HCV NS3 helicase inhibitor project, biochemical, LOPAC1280 (AID 687037; call rule not given here); details: Cy5-DNA-NS3h complex fluorescence interference counterscreen
[8] = phospholipid biosynthesis inhibitors in animal cells, primary screen, cell-based, LOPAC library, screen 4 (AID 1347384; call rule not given here); details: phospholipid biosynthesis inhibition screen, at 10 µM
[9] = viability rescue of complex I mutant cybrids, primary screen, cell-based, galactose medium, ATP luminescence (AID 1645843;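 active = z-score of at least 1.8 in each of two replicates, scored against plate mean and spread of sample wells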;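 also: positive z means more ATP and so rescue of galactose-driven cybrid death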); details: complex I mutant cybrid cells, 72 h, stronger effect = higher value
[10] = polyglutamine-triggered caspase-3 activation inhibitors, cell-based (AID 1583); details: polyglutamine-induced caspase-3 activation, cell assay; stronger effect = higher value;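 tested at 10 µM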
[11] = suppressors of polyQ aggregation in yeast, 75Q-TubU reporter (AID 1593); details: Yeast 75Q polyglutamine aggregation reporter
[12] = rescue of polyQ-huntingtin neuronal dysfunction in worms, whole organism, C. elegans mechanosensory neurons, N-terminal huntingtin (AID 1599); details: touch response, stronger effect = higher value
[13] = inhibitors of mitochondrial cytochrome c release, biochemical, purified mitochondria (AID 1603); details: stronger effect = lower value;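 also: mouse liver mitochondria challenged with calcium chloride; signal normalized to the plate average as 100%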
[14] = inhibitors of polyQ protein aggregation (AID 1604); details: polyglutamine-induced protein aggregation inhibition assay; stronger effect = higher value; tested at 2.5 µM
[15] = enhancers of glutamate uptake in motor neurons, MN-1 cell line (AID 1612); details: MN-1 motor neuron cells, stronger effect = higher value;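 also: tested at 1 µM final; 0% = mean of DMSO vehicle wells on each plate; positive means more glutamate uptake than control and negative means less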
[16] = suppressors of polyglutamine aggregation in yeast, 75Q-TubH (AID 1616); details: S. cerevisiae 75Q-TubH polyglutamine aggregation suppression; stronger effect = higher value
[17] = hESC survival regulators, cell-based (AID 493140; call rule not given here;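 also: cells exposed to compounds for four days before counting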); details: human embryonic stem cell survival screen; stronger effect = higher value
[18] = liver-stage malaria parasite growth inhibition, primary screen, cell-based, HepG2, luciferase luminescence, HepG2 viability (AID 624349; in the data active = parasite load remaining mostly below about 12%, no sharp cut-off; inactive = mostly above about 10%;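 also: 100% = mean of DMSO negative control wells on the same plate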); details: P. berghei liver stage in HepG2, luciferase luminescence, concentration not given here; parasite load remaining: stronger effect = lower value; viability: measured here: HepG2 viability without parasites
[19] = biological target: Mitogen-activated protein kinase 7 (Homo sapiens) (UniProt Q13164); experiment: ERK5 transactivation activators in reporter cells, primary screen, cell-based, HTS (AID 1508626;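 active = luciferase signal above three times the same-plate solvent-only control wells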;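 also: luciferase driven by Gal4-ERK5 fusion binding five Gal4 sites before minimal TATA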); details: HeLa Gal4-ERK5 transactivation, 18 h, at 5 µM, stronger effect = higher value
Chain of Mitogen-activated protein kinase 7 (Homo sapiens) (Q13164 whole entry, looked up, the tested form may be a part): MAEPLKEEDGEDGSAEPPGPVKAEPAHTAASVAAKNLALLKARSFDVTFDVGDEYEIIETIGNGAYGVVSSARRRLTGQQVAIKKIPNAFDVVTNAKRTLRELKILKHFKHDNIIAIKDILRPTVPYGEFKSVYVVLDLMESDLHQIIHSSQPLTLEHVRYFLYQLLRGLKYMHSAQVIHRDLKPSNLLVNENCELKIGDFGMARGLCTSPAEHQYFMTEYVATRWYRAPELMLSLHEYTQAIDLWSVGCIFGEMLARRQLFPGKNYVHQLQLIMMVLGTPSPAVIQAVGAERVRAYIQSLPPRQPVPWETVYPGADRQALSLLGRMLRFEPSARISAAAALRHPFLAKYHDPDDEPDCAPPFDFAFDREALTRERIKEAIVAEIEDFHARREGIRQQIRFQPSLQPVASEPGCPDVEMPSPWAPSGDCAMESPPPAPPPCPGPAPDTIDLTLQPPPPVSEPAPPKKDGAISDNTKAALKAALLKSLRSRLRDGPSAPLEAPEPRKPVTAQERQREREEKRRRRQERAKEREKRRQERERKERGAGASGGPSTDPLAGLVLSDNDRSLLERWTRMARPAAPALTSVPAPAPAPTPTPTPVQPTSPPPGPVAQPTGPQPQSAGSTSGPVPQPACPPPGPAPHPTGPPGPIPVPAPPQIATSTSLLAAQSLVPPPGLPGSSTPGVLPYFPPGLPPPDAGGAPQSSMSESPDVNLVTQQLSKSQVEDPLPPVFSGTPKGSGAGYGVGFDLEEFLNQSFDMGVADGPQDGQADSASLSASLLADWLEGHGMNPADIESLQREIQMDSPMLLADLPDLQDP

[20] = reducers of polyQ inclusions in PC12 cells, cell-based, NGF-treated PC12, GFPQ80 (AID 1614); details: PC12 NGF-treated GFP-polyQ80 inclusion reduction;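 also: lower means fewer inclusions and 0 means no inclusions at all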
[21] = measured here: epithelial PC-3E GFP cell survival
[22] = measured here: mesenchymal TEM4-18 mCherry cell survival
[23] = stronger effect = lower value, cell number ratio, induced over uninduced
[24] = measured here: relative caspase fold change +Dox/-Dox
[25] = measured here: total cells with miR-34 induction, stronger effect = lower value
[26] = measured here: total cells without miR-34 induction
[27] = MELAS cybrid survival, CellTiter-Glo 48 h, stronger effect = higher value
[28] = Rieske KO mouse fibroblast survival, CellTiter-Glo 72 h

## CN(C)CC(c1ccc(O)cc1)C1(O)CCCCC1 (configuration not stated)
[1]
  red/green cell ratio (normalised): 1 (inactive)
[1]; [21]
  normalised cell number: 0.79
[1]; [22]
  normalised cell number: 0.79
[2]; [23]
  fold change: 0.982 (inactive) and 0.891 (inactive) and 0.889 (inactive)
[2]; [24]
  fold change: 0.639 and 1.05 and 1.37
[2]; [25]
  cell count: 9600 and 8680
[2]; [26]
  cell count: 9780 and 9740 and 9750
[3]; [27]
  z-score: -0.237 (inactive) and -0.203 (inactive)
[3]; [28]
  z-score: -0.123 and -0.139
[4]
  remaining NAD: 10 nM (inactive)

## COc1cc([C@@H]2c3cc4c(cc3[C@H](O)C3COC(=O)[C@@H]32)OCO4)cc(OC)c1OC (some centres not stated)
[5]
  period change: 0.2 h (inactive)
[6]
  inhibition: -3% (inactive)
[7]
  fluorescence ratio (interference): 1 (inactive)
[1]
  red/green cell ratio (normalised): 1.07 (inactive)
[1]; [21]
  normalised cell number: 0.17
[1]; [22]
  normalised cell number: 0.18
[2]; [23]
  fold change: 0.98 (inactive)
[2]; [24]
  fold change: 1.04
[2]; [25]
  cell count: 1670
[2]; [26]
  cell count: 1710
[8]
  outcome: inactive
[9]
  z-score: -0.545 (inactive)

## CN1CCN(C(c2ccccc2)c2ccc(Cl)cc2)CC1 (configuration not stated)
[10]
  inhibition: 9.79%
[11]
  score: 1.32
[12]
  rescue above control: 0
[13]
  cytochrome c release ratio: 1.15
[14]
  inhibition of aggregation: 65.4%
[15]
  glutamate uptake change: 11.5%
[16]
  aggregation suppression score: 0.963
[17]
  survival: 1.83 (inactive)
[18]
  parasite load remaining: 76% (inactive) and 58.1% (inactive)
  viability: 93.1% and 88.3%
[1]
  red/green cell ratio (normalised): 1.15 (inactive)
[1]; [21]
  normalised cell number: 1.09
[1]; [22]
  normalised cell number: 1.26
[2]; [23]
  fold change: 0.825 (inactive) and 0.923 (inactive)
[2]; [24]
  fold change: 1.22 and 0.572
[2]; [25]
  cell count: 7440 and 10400
[2]; [26]
  cell count: 9010 and 11300
[3]; [27]
  z-score: 0.513 (inactive)
[3]; [28]
  z-score: 1.23
[4]
  remaining NAD: 10 nM (inactive)
[19]
  luciferase signal: 100 AU (inactive)

## COc1cccc2c1C(=O)c1c(O)c3c(c(O)c1C2=O)C[C@@](O)(C(=O)CO)C[C@@H]3OC1C[C@H](N)[C@H](O)[C@H](C)O1 (some centres not stated)
[18]
  parasite load remaining: 18.8% (inactive)
  viability: 53.1%
[1]
  red/green cell ratio (normalised): 2.27 (inactive)
[1]; [21]
  normalised cell number: 0.17
[1]; [22]
  normalised cell number: 0.39
[2]; [23]
  fold change: 0.907 (inactive)
[2]; [24]
  fold change: 1.04
[2]; [25]
  cell count: 1130
[2]; [26]
  cell count: 1250

## O=C1c2c(O)cccc2[C@@H](O[C@@H]2O[C@H](CO)[C@H](O)[C@@H](O)[C@H]2O)c2cc(CO)cc(O)c21
[1]
  red/green cell ratio (normalised): 0.78 (inactive)
[1]; [21]
  normalised cell number: 1.12
[1]; [22]
  normalised cell number: 0.88
[2]; [23]
  fold change: 0.925 (inactive)
[2]; [24]
  fold change: 0.87
[2]; [25]
  cell count: 8450
[2]; [26]
  cell count: 9140

## c1ccc(C2CN3CCSC3=N2)cc1 (configuration not stated)
[5]
  period change: 0.075 h (inactive)
[17]
  survival: 5.17 (inactive) and 92.1 (inactive)
[18]
  parasite load remaining: 183% (inactive) and 71.5% (inactive)
  viability: 108% and 76.2%
[6]
  inhibition: -2% (inactive)
[7]
  fluorescence ratio (interference): 1 (inactive)
[1]
  red/green cell ratio (normalised): 1.29 (inactive) and 1 (inactive)
[1]; [21]
  normalised cell number: 0.85 and 1.04
[1]; [22]
  normalised cell number: 1.1 and 1.05
[2]; [23]
  fold change: 0.894 (inactive) and 0.914 (inactive) and 0.823 (inactive)
[2]; [24]
  fold change: 2.54 and 0.996 and 1.2
[2]; [25]
  cell count: 8980 and 9120 and 8770
[2]; [26]
  cell count: 10000 and 9980 and 10700
[8]
  outcome: inactive
[3]; [27]
  z-score: 0.49 (inactive)
[3]; [28]
  z-score: 0.36
[4]
  remaining NAD: 10 nM (inactive)
[9]
  z-score: 0.64 (inactive)

## O=C(O)C1CCCNC1 (configuration not stated)
[10]
  inhibition: 28%
[11]
  score: 2.59
[12]
  rescue above control: -9.05
[13]
  cytochrome c release ratio: 1.08
[14]
  inhibition of aggregation: 41.5%
[15]
  glutamate uptake change: -1.16%
[20]
  inclusion score: 2
[16]
  aggregation suppression score: 1.59
[5]
  period change: 0.19 h (inactive)
[18]
  parasite load remaining: 89.7% (inactive)
  viability: 95.9%
[6]
  inhibition: 0% (inactive)
[7]
  fluorescence ratio (interference): 0.9 (inactive)
[1]
  red/green cell ratio (normalised): 0.84 (inactive)
[1]; [21]
  normalised cell number: 1.28
[1]; [22]
  normalised cell number: 1.08
[2]; [23]
  fold change: 0.976 (inactive) and 0.953 (inactive)
[2]; [24]
  fold change: 1.22 and 0.942
[2]; [25]
  cell count: 9840 and 8650
[2]; [26]
  cell count: 10100 and 9080
[8]
  outcome: inactive
[9]
  z-score: 0.695 (inactive)

## CO/N=C(/C(=O)N[C@@H]1C(=O)N2C(C(=O)OCSC(=O)c3ccco3)=CCS[C@H]12)c1csc(N)n1
[1]
  red/green cell ratio (normalised): 0.72 (inactive)
[1]; [21]
  normalised cell number: 1.31
[1]; [22]
  normalised cell number: 0.94
[2]; [23]
  fold change: 0.907 (inactive)
[2]; [24]
  fold change: 0.846
[2]; [25]
  cell count: 8470
[2]; [26]
  cell count: 9350

## NCCCNCCCCNCCCN
[5]
  period change: -0.16 h (inactive)
[6]
  inhibition: -1% (inactive)
[7]
  fluorescence ratio (interference): 1 (inactive)
[1]
  red/green cell ratio (normalised): 1.05 (inactive)
[1]; [21]
  normalised cell number: 0.96
[1]; [22]
  normalised cell number: 1
[2]; [23]
  fold change: 0.928 (inactive)
[2]; [24]
  fold change: 0.993
[2]; [25]
  cell count: 10300
[2]; [26]
  cell count: 11100
[8]
  outcome: inactive
[9]
  z-score: -0.2 (inactive)

## CCNC1CN(CCCOC)S(=O)(=O)c2sc(S(N)(=O)=O)cc21 (configuration not stated)
[1]
  red/green cell ratio (normalised): 0.72 (inactive)
[1]; [21]
  normalised cell number: 1.22
[1]; [22]
  normalised cell number: 0.87
[2]; [23]
  fold change: 0.853 (inactive)
[2]; [24]
  fold change: 0.647
[2]; [25]
  cell count: 8320
[2]; [26]
  cell count: 9750
[3]; [27]
  z-score: -0.247 (inactive)
[3]; [28]
  z-score: -0.152

## CC1(C)S[C@@H]2[C@H](NC(=O)COc3ccccc3)C(=O)N2[C@H]1C(=O)O
[10]
  inhibition: 4.98%
[11]
  score: 1.39
[12]
  rescue above control: 1.16
[13]
  cytochrome c release ratio: 0.65
[14]
  inhibition of aggregation: 70.1%
[15]
  glutamate uptake change: -6.22%
[20]
  inclusion score: 2
[16]
  aggregation suppression score: 0.899
[18]
  parasite load remaining: 89.7% (inactive) and 64.4% (inactive) and 28.3% (inactive)
  viability: 71.1% and 91.3% and 70.5%
[1]
  red/green cell ratio (normalised): 1.2 (inactive)
[1]; [21]
  normalised cell number: 0.81
[1]; [22]
  normalised cell number: 0.98
[2]; [23]
  fold change: 0.943 (inactive) and 0.879 (inactive)
[2]; [24]
  fold change: 0.921 and 0.998
[2]; [25]
  cell count: 11800 and 10100
[2]; [26]
  cell count: 12500 and 11500
[3]; [27]
  z-score: 0.0944 (inactive)
[3]; [28]
  z-score: 0.173
[4]
  remaining NAD: 10 nM (inactive)
[19]
  luciferase signal: 64 AU (inactive)
[9]
  z-score: 0.895 (inactive)

## O=C(O)c1ccccc1Nc1ccccc1
[5]
  period change: -0.04 h (inactive)
[6]
  inhibition: 0% (inactive)
[7]
  fluorescence ratio (interference): 0.9 (inactive)
[1]
  red/green cell ratio (normalised): 0.96 (inactive)
[1]; [21]
  normalised cell number: 1.09
[1]; [22]
  normalised cell number: 1.05
[2]; [23]
  fold change: 1.06 (inactive) and 0.981 (inactive)
[2]; [24]
  fold change: 2.67 and 0.812
[2]; [25]
  cell count: 10300 and 5440
[2]; [26]
  cell count: 9720 and 5550
[8]
  outcome: inactive
[19]
  luciferase signal: 24 AU (inactive)
[9]
  z-score: 2.06 (active)
